The source of these data is PubChem BioAssay (EPA / NIEHS).

Common to all, as to details: mRNA level, 48 h; actives raise or lower the signal
Read-out in experiment [1]: Bcl-2 (BAD) gene, BAD (gene 572)
Put plainly: LTEA_HepaRG_BAD: Life Technologies and Expression Analysis (LTEA) Assay for Bcl-2 (BAD) gene using HepaRG (AID 2283469). The procedure, abridged: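 BAD transcript change, measured by qRT-PCR against three housekeeping genes and fitted in both directions relative to 0.5% DMSO, after 48 h chemical treatment of human HepaRG liver cells at concentrations up to 100 uM.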

Read-out in experiment [2]: Bcl-2 (BAX) gene, BAX (gene 581)
Put plainly: LTEA_HepaRG_BAX: Life Technologies and Expression Analysis (LTEA) Assay for Bcl-2 (BAX) gene using HepaRG (AID 2283470). The procedure, abridged: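 Differentiated human HepaRG cells, plated 48 h then switched to serum-free induction medium, were exposed 48 h to 8 half-log concentrations up to 100 uM in 0.5% DMSO; BAX mRNA measured by qRT-PCR, normalized to ACTB, GAPDH, POLR2A.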

Read-out in experiment [3]: adenosine kinase (ADK) gene, ADK (gene 132)
The experiment is described as follows: LTEA_HepaRG_ADK: Life Technologies and Expression Analysis (LTEA) Assay for adenosine kinase (ADK) gene using HepaRG (AID 2283471). A digest of the protocol:
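Read-out is ADK transcript level measured by qRT-PCR and normalised to three housekeeping genes. Cells are human HepaRG, dosed for 48 h at up to 100 uM in 0.5% DMSO. Gain or loss of signal is fitted against DMSO controls.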

Read-out in another experiment: BCL2L11 (gene 10018)
Put plainly: LTEA_HepaRG_BCL2L11: Life Technologies and Expression Analysis (LTEA) Assay for Bcl-2 (BCL2L11) gene using HepaRG (AID 2283473). A digest of the protocol: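 BCL2L11 transcript levels are measured by Fluidigm qRT-PCR, normalized to three housekeeping genes. HepaRG cultures were plated 48 h, then treated 48 h with test chemical (top 100 uM, half-log, 0.5% DMSO vehicle); curves were fitted bidirectionally against DMSO.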

Read-out in experiment [4]: Apolipoprotein A-V (APOA5) gene, APOA5 (gene 116519)
The experiment is described as follows: LTEA_HepaRG_APOA5: Life Technologies and Expression Analysis (LTEA) Assay for Apolipoprotein A-V (APOA5) gene using HepaRG (AID 2283474). A digest of the protocol: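 APOA5 transcript levels were quantified by qRT-PCR, normalized to three housekeeping genes, after 48 h chemical treatment of HepaRG cells (8 points, 100 uM maximum, half-log steps, 0.5% DMSO). Curves fitted in both directions against vehicle.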

Read-out in experiment [5]: Apoptosis regulator Bcl-2 (Homo sapiens) (UniProt P10415)
Put plainly: LTEA_HepaRG_BCL2: Life Technologies and Expression Analysis (LTEA) Assay for Bcl-2 gene using HepaRG (AID 2283475). A digest of the protocol: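 Differentiated HepaRG cells in serum-free induction medium were exposed for 48 h to eight half-log concentrations up to 100 uM in 0.5% DMSO, in duplicate. BCL2 mRNA was quantified by TaqMan qRT-PCR normalised to ACTB, GAPDH and POLR2A, with bidirectional fitting versus DMSO.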

Read-out in experiment [6]: Bcl-2 (BID) gene, BID (gene 637)
Put plainly: LTEA_HepaRG_BID: Life Technologies and Expression Analysis (LTEA) Assay for Bcl-2 (BID) gene using HepaRG (AID 2283476). The procedure, abridged: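 Differentiated HepaRG cells in serum-free induction medium were exposed in duplicate for 48 h to eight half-log concentrations up to 100 uM in 0.5% DMSO. BID mRNA was quantified by qRT-PCR, normalized to ACTB, GAPDH and POLR2A.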

Read-out in a further experiment: Caspase-3 (Homo sapiens) (UniProt P42574)
The experiment is described as follows: LTEA_HepaRG_CASP3: Life Technologies and Expression Analysis (LTEA) Assay for cysteine-aspartic acid protease (CASP3) using HepaRG (AID 2283477). The procedure, abridged:
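Expression of CASP3 was quantified by TaqMan qRT-PCR against three housekeeping genes (ACTB, GAPDH, POLR2A), bidirectionally versus 0.5% DMSO. HepaRG cultures received compounds in duplicate, top 100 uM with half-log steps, for 48 h in serum-free induction medium.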

Read-out in experiment [7]: Cytochrome P450 (CYP24A1), CYP24A1 (gene 1591)
Put plainly: LTEA_HepaRG_CYP24A1: Life Technologies and Expression Analysis (LTEA) Assay for Cytochrome P450 (CYP24A1) using HepaRG (AID 2283478). A digest of the protocol: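 mRNA of CYP24A1 quantified by TaqMan qRT-PCR (ACTB/GAPDH/POLR2A normalization) after 48 h chemical exposure of HepaRG cells, top concentration 100 uM, half-log steps, 0.5% DMSO vehicle, duplicates. Curves fitted bidirectionally against DMSO baseline.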

Read-out in experiment [8]: Alpha-fetoprotein (AFP) gene, AFP (gene 174)
The experiment is described as follows: LTEA_HepaRG_AFP: Life Technologies and Expression Analysis (LTEA) Assay for Alpha-fetoprotein (AFP) gene using HepaRG (AID 2283472). The procedure, abridged: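 Human HepaRG cells plated 48 h, then switched to serum-free induction medium and exposed in duplicate for 48 h to 8-point half-log series from 100 uM in 0.5% DMSO. AFP mRNA by qRT-PCR, normalized to ACTB, GAPDH, POLR2A; bidirectional fit versus DMSO.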

The source made the active and inactive calls. How the source made its calls: active means hit-call score of the fitted dose curve at least 0.9, where 1 is the maximum; inactive means score below 0.9.

Chain of Apoptosis regulator Bcl-2 (Homo sapiens) (P10415 whole entry, looked up): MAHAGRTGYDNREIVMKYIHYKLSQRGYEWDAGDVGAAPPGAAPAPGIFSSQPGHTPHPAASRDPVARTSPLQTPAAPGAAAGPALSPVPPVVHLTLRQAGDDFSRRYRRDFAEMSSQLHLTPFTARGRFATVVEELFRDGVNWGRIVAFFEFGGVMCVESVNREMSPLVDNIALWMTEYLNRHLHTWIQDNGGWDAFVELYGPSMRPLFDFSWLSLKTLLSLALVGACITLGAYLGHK
Chain of Caspase-3 (Homo sapiens) (P42574 whole entry, looked up): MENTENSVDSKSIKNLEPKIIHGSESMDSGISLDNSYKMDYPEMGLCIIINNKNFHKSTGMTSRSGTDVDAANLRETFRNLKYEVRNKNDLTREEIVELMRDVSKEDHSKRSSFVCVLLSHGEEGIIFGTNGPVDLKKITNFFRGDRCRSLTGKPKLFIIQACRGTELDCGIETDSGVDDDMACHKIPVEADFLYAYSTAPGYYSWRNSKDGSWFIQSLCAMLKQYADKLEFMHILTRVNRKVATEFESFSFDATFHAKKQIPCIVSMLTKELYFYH

Usually AC50 stands for the concentration at which the activity in the assay is half-maximal. Consider `CCc1ccc(CCOc2ccc(CC3SC(=O)NC3=O)cc2)nc1` (centres undefined), for which the call (in [1]; in experiment [2]; in experiment [3]; in the experiment with BCL2L11 (gene 10018); in experiment [6]; with Caspase-3 (Homo sapiens)) was inactive. In addition, in experiment [7], the molecule was called inactive. Further, the concentration at half-maximal activity (AC50) in experiment [4] is 84.6 µM (active); in experiment [5] it was 72.6 µM (active).
Consider `COC(=O)CCCCC(=O)OC`, for which the result (in experiment [1]; in experiment [2]; in [3]; in experiment [8]; with BCL2L11 (gene 10018); in experiment [4]) was inactive. Further, the molecule was classed as inactive (in experiment [5]; in experiment [6]; in the experiment with Caspase-3 (Homo sapiens); in [7]).
For `CCOC(=O)CC(O)(CC(=O)OCC)C(=O)OCC`, the call (in experiment [1]; in experiment [2]; in experiment [3]; in experiment [8]; in the experiment with BCL2L11 (gene 10018); in experiment [4]) was inactive. For the same molecule, the molecule was called inactive (in experiment [5]; in experiment [6]; with Caspase-3 (Homo sapiens); in experiment [7]).
`CCCOc1sc(C(=O)N2CCC(c3cc(CN)ccc3F)CC2)c(C)c1Br`: the call (in [1]; in experiment [2]; in experiment [3]; in experiment [8]; with BCL2L11 (gene 10018); in [4]) was inactive. For the same molecule, the result (in experiment [5]; in the experiment with Caspase-3 (Homo sapiens); in experiment [7]) was inactive. Moreover, the AC50 in experiment [6] is 0.0539 µM (active).
Regarding `CC(=O)CC(C)(C)O`, the outcome (in [1]; in experiment [2]; in experiment [3]; in experiment [8]; in the experiment with BCL2L11 (gene 10018); in [4]) was inactive. The result (in experiment [5]; in experiment [6]; in the experiment with Caspase-3 (Homo sapiens); in experiment [7]) was inactive.
With `CCCCCCCCC(=O)O`, the call (in experiment [1]; in experiment [2]; in [3]; in experiment [8]; with BCL2L11 (gene 10018); in experiment [4]) was inactive. In addition, the result (in experiment [5]; in experiment [6]; with Caspase-3 (Homo sapiens); in [7]) was inactive.
For `CC[C@H](c1ccc(O)cc1)[C@@H](CC)c1ccc(O)cc1`, the molecule was called inactive in experiment [1], in experiment [2], in [8], in experiment [4], in experiment [5] and in [6]. The AC50 in [3] was 77.1 µM (active); with BCL2L11 (gene 10018), 77.7 µM (active); in the experiment with Caspase-3 (Homo sapiens), 78.4 µM (active); in [7], 83.4 µM (active).
For `CCCCCCCCCCCCN1CCCC1=O`, the call (in experiment [1]; in experiment [2]; in experiment [3]; in [8]; in the experiment with BCL2L11 (gene 10018); in experiment [4]) was inactive. Moreover, the molecule was classed as inactive (in [5]; in experiment [6]; in the experiment with Caspase-3 (Homo sapiens); in experiment [7]).
Consider `CC(C)(C)CC(C)(C)c1ccc(O)c(-n2nc3ccccc3n2)c1`, for which the molecule was classed as inactive (in [1]; in experiment [2]; in experiment [3]; in experiment [8]; with BCL2L11 (gene 10018); in experiment [4]). The result (in experiment [5]; in experiment [6]; with Caspase-3 (Homo sapiens); in [7]) was inactive.
Regarding `OC1CCC(C2CCCCC2)CC1` (centres undefined), the outcome (in experiment [1]; in [2]; in experiment [3]; in experiment [8]; with BCL2L11 (gene 10018); in [4]) was inactive. The result (in experiment [5]; in [6]; in the experiment with Caspase-3 (Homo sapiens); in experiment [7]) was inactive.
Regarding `Cc1cc(CCN2CCN(c3nsc4ccccc34)CC2)cc2c1NC(=O)CC2(C)C`, the molecule was called inactive (in experiment [1]; in experiment [3]; with BCL2L11 (gene 10018); in experiment [6]; in the experiment with Caspase-3 (Homo sapiens); in experiment [7]). For the same molecule, the AC50 in experiment [2] was 93 µM (active); in experiment [8], 72.6 µM (active); in [4], 75.9 µM (active); in [5], 68.2 µM (active).
Turning to `C#C[C@]1(O)CC[C@H]2[C@@H]3CCC4=CC(=O)CC[C@@H]4[C@H]3CC[C@@]21C`, the molecule was called inactive (in experiment [1]; in experiment [2]; in [8]; with BCL2L11 (gene 10018); in experiment [5]; in experiment [6]). Moreover, the molecule was called inactive (with Caspase-3 (Homo sapiens); in experiment [7]). For the same molecule, the concentration at half-maximal activity (AC50) in [3] and in [4] was 9.92 µM (active) throughout.
With `Oc1cc2ccccc2c2ccccc12`, the molecule was classed as inactive (in [1]; in [2]; in experiment [3]; in [8]; with BCL2L11 (gene 10018); in experiment [4]). The outcome (in experiment [5]; in experiment [6]; with Caspase-3 (Homo sapiens); in [7]) was inactive.
Turning to `CCN(CC)CCNc1ccc(CNC=O)c2sc3ccc(OC)cc3c(=O)c12`, the molecule was classed as inactive in experiment [1], in [2], in [5], in experiment [6] and in experiment [7]. In addition, the AC50 was 76.7 µM (active) in experiment [3]; 11.5 µM (active) in experiment [8]; 21.9 µM (active) in the experiment with BCL2L11 (gene 10018); 12.4 µM (active) in experiment [4]; 72.7 µM (active) with Caspase-3 (Homo sapiens).
Take `Cc1oc(-c2ccccc2)nc1CCOc1ccc(C[C@H](Nc2ccccc2C(=O)c2ccccc2)C(=O)O)cc1`: the outcome in [1], in experiment [2], in experiment [8], in experiment [4], in experiment [5] and in experiment [7] was inactive. In addition, the AC50 in experiment [3] is 30.5 µM (active); with BCL2L11 (gene 10018) it was 84.6 µM (active); in experiment [6], 75.6 µM (active); with Caspase-3 (Homo sapiens) it was 32.7 µM (active).
